# According to PubChem BioAssay (NCATS):
# Inconclusive results are not listed. Values without a mark were called inactive. Active and inactive are the calls of the source. The call rests on the fitted dose curve; in most records, active means well fitted inhibition curve with a large enough effect; inconclusive means small, poorly fitted or top-dose-only effect; inactive means flat fitted curve, though single readings scatter.
# Tested on: Zika virus NS2B-NS3 protease
# Assay: Primary screen GU AMC qHTS for Zika virus inhibitors (AID 1347154); further: nearly all actives have a fitted effect of over 70% in size;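 on activity change, negative = inhibition: 0% = no-inhibitor control and -100% = no-enzyme control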
# Conditions: Zika NS2B-NS3 unlinked protease, AMC fluorogenic substrate; series mostly up to 54.1 µM; activity change, negative = inhibition: at the top concentration
# How it was run: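 Unlinked Zika NS2B hydrophilic domain–NS3 protease complex at 25 nM in 10 mM Tris-HCl pH 8.0, 0.01% Tween 20, with an AMC peptide substrate. Fluorescence change (340/450 nm) over 15 min at room temperature, normalized to controls, fitted to 4-parameter Hill.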
# Potency means the concentration at half of the fitted maximal effect.
Structure (SMILES),"activity change, negative = inhibition",Potency
CC(C)(F)C[C@H](N[C@@H](c1ccc(-c2ccc(S(C)(=O)=O)cc2)cc1)C(F)(F)F)C(=O)NC1(C#N)CC1,-0.85%,
C[C@]12CC[C@@H]3c4ccc(O)cc4CC[C@H]3[C@H]1[C@@H](O)[C@@H](O)[C@H]2O,5.82%,
O=C(O)CCC=CCC[C@@H]1[C@H](N2CCCCC2)[C@@H](O)C[C@@H]1OCc1ccc(-c2ccccc2)cc1,1.91%,
CCOC(=O)N1c2ccc(C(F)(F)F)cc2[C@@H](N(Cc2cc(C(F)(F)F)cc(C(F)(F)F)c2)C(=O)OC)C[C@H]1CC,-1.56%,
Cc1ccc(S(=O)(=O)Nc2nc3ccccc3nc2Nc2ccc3nsnc3c2)cc1,10.7% [at 25.8 µM],
Cc1cccc(-c2[nH]c(C(C)(C)C)nc2-c2ccc3c(c2)OCO3)n1,0.608%,
COc1cc(F)c(C(C)C)cc1-c1ccc(C(F)(F)F)cc1CN1C(=O)O[C@H](c2cc(C(F)(F)F)cc(C(F)(F)F)c2)[C@@H]1C,-3.8%,
OC1CCC(Nc2ncc3nc(Nc4c(F)cc(F)cc4F)n([C@@H]4CCOC4)c3n2)CC1 (stereo not given in full),,24.1 µM (active)
O=C(O)c1ccc(O)c2ncc(N3CCOCC3)cc12,-18.1%,
COc1cc2nccc(Oc3ccc(NC(=O)Nc4ccc(F)cc4F)c(F)c3)c2cc1OC,,inactive
CC[C@@H]([C@H](C)O)n1ncn(-c2ccc(N3CCN(c4ccc(OCC5CO[C@@](Cn6cncn6)(c6ccc(F)cc6F)C5)cc4)CC3)cc2)c1=O (stereo not given in full),2.19%,
C=CCc1cccc(C=NNC(=O)CN2CCN(Cc3ccccc3)CC2)c1O,-6.05%,
CC1CNc2c(cccc2S(=O)(=O)N[C@@H](CCCN=C(N)N)C(=O)N2CC[C@@H](C)C[C@@H]2C(=O)O)C1 (stereo not given in full),7.78%,
Nc1ccn([C@@H]2O[C@H](CO)[C@@H](O)[C@H]2O)c(=O)n1,18%,
CN(C)N=Nc1nc[nH]c1C(N)=O,5.32%,
CN(C)CCN(Cc1ccc(Cl)cc1)c1ccccn1,0.0014%,
CCC(c1ccc(O)cc1)C(CC)c1ccc(O)cc1 (stereo not given),4%,
COc1cc2c(cc1OC)CC(=O)N(CCCN(C)C[C@H]1Cc3cc(OC)c(OC)cc31)CC2,83%,

Structure (SMILES),"activity change, negative = inhibition",Potency
NC[C@H]1O[C@H](O[C@@H]2[C@@H](O)[C@@H](O[C@H]3O[C@H](CO)[C@@H](O)[C@H](N)[C@@H]3O)[C@H](N)C[C@@H]2N)[C@H](O)[C@@H](O)[C@H]1O,10.1%,
Cc1ccc(C2=Nc3ccc(Cl)cc3OC2)cc1,-13.6%,
O=C(NCCCCN1CCOCC1)c1cc2ccccc2o1,13.6%,
N[C@@H](CC(=O)N1CCn2c(nnc2C(F)(F)F)C1)Cc1cc(F)c(F)cc1F,4.35%,
COC1CCC(C(=O)c2ccc3nc4c(cc3c2)CCCO4)CC1 (stereo not given),-1.28%,
O=C(NC[C@H](O)CO)c1ccncc1Nc1ccc(I)cc1F,5.69%,
CCOC(=O)c1c(CSc2ccccc2)n(C)c2cc(Br)c(O)c(CN(C)C)c12,-4.56%,
CCCCC(C)(C)[C@H](O)C=C[C@H]1[C@H](O)CC(=O)[C@H]1CC=CCCCC(=O)O,-3.53%,
CN1C(=O)C[C@H](C(=O)N[C@@H](Cc2cnc[nH]2)C(=O)N2CCC[C@@H]2C(N)=O)NC1=O,1.52%,
CC[C@H](C=C[C@@H](C)[C@H]1CC[C@H]2[C@@H]3CC=C4C[C@@H](O)CC[C@]4(C)[C@@H]3CC[C@]12C)C(C)C,-3.13% [at 25.8 µM],
Cc1cc(NC(=O)Nc2ccc(N(C)C)cc2)c2cc(F)cc(F)c2n1,-1.41%,
CCC(=O)NCC[C@@H]1CCc2ccc3c(c21)CCO3,6.97%,
CC[C@H](C)C(=O)O[C@H]1C[C@H](O)C=C2C=C[C@H](C)[C@H](CC[C@@H](O)C[C@@H](O)CC(=O)O)[C@H]21,,inactive
CN1CCN(c2ncc(-c3cc(Cl)cc(Cl)c3Cl)c(N)n2)CC1,0.212%,
C#CCN(C)CC1=Cc2ccccc2Oc2ccccc21,-19.8%,
O=c1[nH]nc(OCCCc2ccc(Cl)cc2)c(NCc2cccnc2)c1Br,6.03%,
CN1CC(=O)NC1=NC(=O)Nc1cccc(Cl)c1,-4.35%,
